The values below come from PubChem BioAssay (NCI).

SMILES strings stand for the structures. About 83,000 compounds went through this panel and 20% of them were active in at least one assay; those are over-represented in the sample as a whole.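 Plates (96-well) were seeded with cells, treated with compound at one concentration, and incubated for 48 hours before percent growth was determined.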 A number with no mark means an inactive call. Activity calls are given as the source filed them. How the source made its calls: active means growth percent below 10; inactive means the rest.

What all share (experiment): NCI-60 one-dose screen, 48 h (100 = growth as untreated, 0 = no growth, -100 = all killed)
Test [1] concerns SK-MEL-2 melanoma. The conditions noted are these: 10 µM.
In test [2] the test system is EKVX NSCLC. The conditions noted are these: 10 µM unless noted.
In test [3] the test system is SN12C renal. The conditions noted are these: 10 µM unless noted.
Test [4] deals with UO-31 renal. As to conditions: 10 µM unless noted.
Test [5] deals with ACHN renal. The conditions noted are these: 10 µM unless noted.
Test [6] has as its system CAKI-1 renal. As to conditions: 10 µM unless noted.
In test [7] the test system is CCRF-CEM leukemia. As to conditions: 10 µM unless noted.
For test [8], the system named is MOLT-4 leukemia. The conditions noted are these: 10 µM unless noted.
The subject of test [9] is SR leukemia. The conditions noted are these: 10 µM unless noted.
The subject of test [10] is RPMI-8226 leukemia. As to conditions: 10 µM unless noted.
Test [11] has as its system OVCAR-8 ovarian. The conditions noted are these: 10 µM unless noted.
The subject of test [12] is OVCAR-5 ovarian. As to conditions: 10 µM unless noted.
Test [13] relates to OVCAR-4 ovarian. As to conditions: 10 µM unless noted.
Test [14] relates to SK-OV-3 ovarian. As to conditions: 10 µM unless noted.
Test [15] deals with IGROV1 ovarian. As to conditions: 10 µM unless noted.
The subject of test [16] is OVCAR-3 ovarian. As to conditions: 10 µM unless noted.
Test [17] relates to HS 578T breast. As to conditions: 10 µM.
In test [18] the test system is NCI/ADR-RES ovarian. The conditions noted are these: 10 µM unless noted.
The subject of test [19] is TK-10 renal. As to conditions: 10 µM unless noted.
For test [20], the system named is A498 renal. The conditions noted are these: 10 µM unless noted.

As to `COc1ccc2c(CCC(c3ccccc3)c3ccccc3)c3[n+](cc2c1OC)CCc1cc2c(cc1-3)OCO2`, the growth in [1] is -15% (active); in test [2] it was 24.7%; in test [3], 0.0445% (active); in [4] it was 45.6%; in test [5], 23.4%; in test [6] it was 60.2%. The growth was 6.45% (active) in test [7]; -10.1% (active) in [8]; -29.9% (active) in [9]; -9.79% (active) in test [10]; 2.77% (active) in test [11]; 29% in [12]. In addition, the growth in test [13] is 13.3%; in test [14], -12.8% (active); in test [15] it was 22.9%; in test [16] it was -0.03% (active); in test [17], 20.7%; in test [18] it was 78.9%.

As for `CCCC(=O)OCC1OC(n2cnc3c(=S)nc[nH]c32)C(OC(=O)CCC)C1OC(=O)CCC` (stereo unspecified), the growth is 12.5% in [1]; 69.3% in test [2]; 49.9% in test [3]; 32.6% in test [4]; 6.59% (active) in test [19]; 41.5% in [5]. The growth was 30.8% in test [20]; 24.6% in [7]; 18.6% in [8]; 24% in test [9]; -8.32% (active) in test [11]; 46.2% in [12]. The growth was 31.3% in [13]; 21% in [14]; 14.7% in test [15]; 22.7% in test [16]; 47.7% in [17]; 48.3% in [18].

As to `COC(=O)C1=C(C(=O)OC)C23C=C(C)C1C2=C(C)C1(CC1)[C@@](C)(O)C3=O` (stereo partly specified), the growth was -54.6% (active) in [1]; -6% (active) in test [2]; 9.49% (active) in test [3]; -28% (active) in test [4]; -6.99% (active) in test [19]; -44% (active) in test [20]. Moreover, the growth in test [7] was 66.5%; in test [8] it was 73.6%; in test [9] it was 66.6%; in test [10], 92.3%; in test [11], 12.7%; in test [12], -3.58% (active). The growth in test [13] was 1.65% (active); in test [14], -21.6% (active); in [15], 3.08% (active); in test [16], -2.36% (active); in test [17], 23.2%.

With `COC(=O)[C@]12CC[C@@H](C)[C@H](C)[C@@H]1C1=CC[C@@H]3[C@@]4(C)C(c5cnco5)=C[C@@](C)(CO)C4=CC[C@@]3(C)[C@]1(C)CC2`, the growth in [1] is 42.3%; in test [2], 41.2%; in [3] it was 55.9%; in test [4], 44.1%; in test [5], 25.4%; in test [6] it was 34%. Further, the growth in test [7] was 35.5%; in [8], 10.1%; in [9], 21.1%; in test [10], 26.1%; in [11], 60.8%; in test [12], 78.8%. For the same compound, the growth in [13] is 40.6%; in test [14], 67.2%; in [15], 77.6%; in [16], 50.1%; in test [17], 72.8%.

On to `Cc1ccc(NC(=O)NC(=O)CSc2nc3ccccc3nc2C)cc1`, for which the growth is 68.3% in test [1]; 59.6% in [2]; 73.7% in test [3]; 64.5% in [4]; 82.3% in test [19]; 58.9% in test [7]. For the same compound, the growth in test [8] was 74.3%; in test [9], 45.8%; in [10], 57.1%; in [11] it was 72.4%; in test [12], 100%; in [13] it was 23.3%. Further, the growth in [14] was 56.2%; in [15], 72.2%; in test [16] it was 97.4%; in test [17] it was 97.6%; in [18] it was 40.6%.

With `COc1ccc(-c2nocc2-c2cc(OC)c(OC)c(OC)c2)cc1`, the growth in [1] was 41.5%; in test [2] it was 54.2%; in test [3] it was 50%; in test [4], 36.3%; in test [19], 67.3%; in test [6], 31.2%. For the same compound, the growth in test [7] was 22.7%; in test [8] it was 20.4%; in [9], 23.6%; in test [10], 30.7%; in test [11], 28.4%; in test [12], 51%. In addition, the growth in test [13] was 45.7%; in [14], 22.5%; in test [15], 46.6%; in test [16], -10.9% (active); in [17], 27.4%; in [18], -19.5% (active).

Regarding `O=C(NCCO)Nc1ccc(-c2nc(N3CCOCC3)c3cccn3n2)cc1`, the growth in [1] was -9.19% (active); in test [2], 3.13% (active); in test [3], 5.36% (active); in test [4], -18.2% (active); in test [5], 9.2% (active); in [6], 9.37% (active). Also, the growth is -54.8% (active) in [20]; 27.4% in test [7]; 16.2% in test [8]; 8.14% (active) in [9]; 7.85% (active) in test [10]; 5.91% (active) in test [11]. The growth is -11% (active) in [12]; -15.5% (active) in test [13]; -37.1% (active) in test [14]; -25.9% (active) in test [15]; 0.347% (active) in test [16]; -34.5% (active) in [17]. Also, the growth in test [18] was 34.5%.

As for `CCCC(=O)OCC1OC(n2cnc3c(=S)nc(N)[nH]c32)C(OC(=O)CCC)C1OC(=O)CCC` (stereo unspecified), the growth in [1] was 15%; in test [2] it was 42.4%; in test [3], 42.8%; in [4], 43.3%; in [19], 23.5%; in test [5], 39.7%. Further, the growth in test [20] was -2.02% (active); in [8] it was 0.324% (active); in test [9], 6.99% (active); in test [11], 6.16% (active); in [12] it was 38.4%; in [13] it was 20.6%. The growth in test [14] was 5.91% (active); in test [15], 51%; in test [16], 6.47% (active); in test [17] it was 29.9%; in test [18], 40.2%.
